Screening data (PubChem BioAssay)
ELG1 DNA repair: blocks ELG1-dependent DNA repair in HEK293T cells. HEK293T ELG1-luciferase reporter, luminescence, 16 h; DNA damage induced by 5-fluorouridine. Potency, µM (titrated, usually from 46.1 µM), inactives show top-dose activity change, negative = inhibition, actives largely listed as inhibitors. 330,000 compounds, 2.3% hits. AID 504467; also: nearly all actives have a fitted effect of over 55% in size
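Cells (2,000 per well) received 5-fluorouridine plus test compound or DMSO and were incubated 16 hr at 37 °C, 5% CO2. Luciferase activity was read by luminescence 30 min after ONE-Glo addition; signal suppression marked inhibition of damage-induced ELG1 function.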
RORg inh: blocks mouse ROR gamma transcriptional activity; P51450; Drosophila S2 Gal4-RORgamma UAS-luciferase reporter, 20 h; Potency, µM (titrated, usually from 53.6 µM), for inactives: at the top dose activity change, negative = inhibition, most hits filed as inhibitors; 310,000 compounds, 5.4% hits; AID 2551; also: nearly all actives have a fitted effect of over 60% in size
Target sequence (P51450 whole entry, looked up, the tested form may be a part): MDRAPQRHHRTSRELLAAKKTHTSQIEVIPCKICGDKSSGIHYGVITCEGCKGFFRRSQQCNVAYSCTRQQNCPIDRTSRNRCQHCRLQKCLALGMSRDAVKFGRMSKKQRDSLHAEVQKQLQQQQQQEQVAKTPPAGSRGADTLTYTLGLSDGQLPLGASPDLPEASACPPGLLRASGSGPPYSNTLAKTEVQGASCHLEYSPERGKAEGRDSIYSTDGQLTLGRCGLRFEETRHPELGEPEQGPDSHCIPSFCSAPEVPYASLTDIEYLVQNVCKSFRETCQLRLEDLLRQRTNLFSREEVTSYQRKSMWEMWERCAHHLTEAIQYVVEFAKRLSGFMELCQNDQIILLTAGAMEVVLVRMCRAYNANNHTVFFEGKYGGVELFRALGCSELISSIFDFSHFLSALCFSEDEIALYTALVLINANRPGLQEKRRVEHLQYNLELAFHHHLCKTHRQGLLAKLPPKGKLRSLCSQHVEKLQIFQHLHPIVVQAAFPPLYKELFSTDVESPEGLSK
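Drosophila S2 cells stably expressing Gal4-DBD/mouse RORγ fusion under metallothionein promoter plus UAS-luciferase; compound 1 h, then 700 uM CuSO4 induction for 20 h at ambient temperature; inhibition read as reduced luminescence.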
DT40 TDP1 no CPT: qHTS for Inhibitors of human tyrosyl-DNA phosphodiesterase 1 (TDP1): qHTS in cells in absence of CPT. AID 686978, 2013. Potency, µM (highest dose often 46.2 µM), for inactives: top-dose activity change, negative = growth inhibition, most hits filed as inhibitors. DT40 Tdp1-/- hTDP1 cells, no CPT, ATP luminescence, 48 h. 420,000 compounds, 15% hits; also: nearly all actives have a fitted effect of over 55% in size
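No-CPT arm: Tdp1-/-;hTDP1 DT40 cells (400/well) plus compounds, incubated ≥48 hr at 37 °C. Readout CellTiter-Glo luminescence.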
ALOX12 inh: blocks human arachidonate 12S-lipoxygenase; P18054; purified 12hLO, xylenol orange hydroperoxide absorbance; Potency, µM (highest dose often 108 µM), for inactives: at the top dose activity change, negative = inhibition, most hits filed as inhibitors; 580,000 compounds, 1.1% hits; AID 1671190
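Purified human 12hLO at 150 nM in 25 mM Hepes, 0.01% Triton X-100, pH 7.0, preincubated 15 min at room temperature with compound. Reaction started with 40 uM arachidonic acid, 30 min at room temperature. Hydroperoxide measured by Fe-xylenol orange, 573/405 nm absorbance ratio.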
VP16 counter: inhibits Gal4-VP16 luciferase reporter, ROR gamma counter-screen; Drosophila S2 Gal4-VP16 UAS-luciferase, luminescence, 20 h; Potency, µM (series often up to 53.6 µM), without a hit: top-dose activity, negative = inhibition, usual class: inhibitors; 310,000 compounds, 3.5% hits; AID 2546;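 also: Gal4-VP16 expression switched on by copper sulfate through the metallothionein promoter; nearly all actives have a fitted effect of over 50% in size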
TDP1 cell CPT: growth inhibition of DT40 Tdp1-/-;hTDP1 cells with camptothecin (screen for TDP1 inhibitors); chicken DT40 Tdp1-/-;hTDP1 cells + 20 nM CPT, ATP luminescence, 48 h; Potency, µM (doses to about 46.2 µM), without a hit: at the highest dose activity change, negative = growth inhibition, actives largely listed as inhibitors; 420,000 compounds, 12% hits; also: nearly all actives have a fitted effect of over 55% in size
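Chicken DT40 Tdp1-/- cells complemented with human TDP1, 400 cells/well, exposed to compounds plus 20 nM camptothecin for at least 48 h at 37 C; viability read as ATP content by CellTiter-Glo luminescence.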
The depositor's hits bear a star; ? = inconclusive; · = no result shown; [ ] = dose if it differs, or a comment. In the library only some 15% were active in any assay of this set; here they are far more common. Calls follow the shape of the dose curve; as a rule, active = well fitted curve in the direction sought with a large enough effect; inconclusive = small, poorly fitted or top-dose-only effect, or another doubt; inactive = no such curve, though single readings can be large; an effect the other way counts as inactive or inconclusive. % is scaled to controls: 0 for no effect and ±100 for the full control effect; potency is read from the fitted curve at half-maximal effect.

SMILES | ELG1 DNA repair | RORg inh | DT40 TDP1 no CPT | ALOX12 inh | VP16 counter | TDP1 cell CPT
CCOC(=O)CP(=O)(c1ccccc1)c1ccccc1 | -2.4% | -29.8% | -7.7% | 423.4% | -2.5% | 6.1%
COc1cc2c(cc1OC)CN(c1nc(CN3CCCCC3)nc3sc4c(c13)CCCC4)CC2 | 23.1µM* | 11.2µM* | ? | -7.0% | ? | ?
O=C(NC1CCCCC1)N1CCC(c2noc(-c3cccnc3)n2)C1 (centres undefined) | · | · | · | 6.6% | · | ·
O=C1NC(=O)c2cc(Nc3ccccc3)c(Nc3ccccc3)cc21 | · | 35.0% | 12.6µM* | · | -2.7% | ?
COc1ccccc1OCC(=O)NCC1CCCN(C(=O)c2ccccc2C(C)=O)C1 (centres undefined) | 14.7% | 8.1% | 3.0% | 4.7% | -5.6% | 7.6%
Cc1cc(=O)oc2cc(OCc3nc(CC(C)C)no3)ccc12 | · | · | · | -27.8% | · | ·
CC(C)C/C(=N\NC(=O)C1CC1c1ccccc1)c1ccccc1 (centres undefined) | · | · | · | 10.3% | · | ·
Nc1c(C(=O)NCc2ccc(Cl)cc2)sc2nc(-c3ccc(F)cc3)ccc12 | · | · | 20.6µM* | -22.9% | · | 18.4µM*
Cc1cc(N2CCN(C)CC2)nc2ccc(NC(=O)Nc3cccc(Cl)c3)cc12 | · | · | 4.61µM* | ? | · | 8.2µM*
COc1ccc(NC(=O)Nc2ccc(C)n(CC(=O)Nc3ccc(C)c(C)c3)c2=O)cc1 | · | · | · | 7.0% | · | ·
CCCCN1C(=O)Cc2c1nc(N)c1c(N)nc(N(CCC)CCC)c(C#N)c21 | ? | ? | -8.7% | ? | 22.4µM* | -15.5%
Cc1cccc(C)c1NC(=O)CN1CCN(C(=O)CNC(=O)Cc2cccc3ccccc23)CC1 | · | · | 14.6µM* | -16.7% | · | ?
CCOC(=O)C1=C(C)NC(C)=C(C(=O)OCC)C1C(=O)OCC(=O)NCCc1ccccc1 | 23.1µM* | · | 25.9µM* | 8.3% | · | ?
CCCC(C)c1c(-c2ccccc2)ncn1CCNC(C)=O (centres undefined) | · | · | · | 61.2% | · | ·
CC(C)(C)c1ccc(NC(=O)COC(=O)c2ccccc2OCC(=O)Nc2ccc(Br)cc2)cc1 | · | · | ? | · | · | 15.8µM*
Cc1cccc(NC(=O)c2ccc3c(c2)CCN3S(C)(=O)=O)c1 | ? | 26.4% | -1.2% | 2.8% | -4.0% | -19.3%
C=CCC[C@@H](Cc1ccc(F)cc1)C(=O)OC[C@@H](NC(=O)[C@@H](CC=C)CC(=O)N(CCO)Cc1ccccc1)c1ccccc1 | 20.6µM* | · | 25.9µM* | -15.9% | · | 14.6µM*
COc1cc(C(=O)NCCSc2ccc(Cl)cc2)cc(OC)c1OC | ? | 9.3% | ? | ? | 8.0% | ?
COc1ccc(OC)c(S(=O)(=O)NCc2ccc3c(c2)CCN3C(=O)c2cccc(C)c2)c1 | · | · | 2.59µM* | -16.4% | · | 2.59µM*
O=C(Cn1cnc2ccccc21)Nc1cccc([N+](=O)[O-])c1 | ? | ? | ? | -6.0% | ? | ?
Cc1occc1-c1nnc(SCC(=O)Nc2ccccc2-c2ccccc2)n1C | ? | 24.2% | 15.8µM* | 0.0% | -10.9% | ?
COc1cccc(-c2ccc(CN3CCN(c4ccc(Cl)nn4)C(=O)C3)cc2)c1 | · | · | · | 10.3%[6.33 µM] | · | ·
CC(C)C(=O)N1CCN(c2nc(-c3ccc(Cl)cc3)cs2)CC1 | 5.1% | -1.8% | 13µM* | -17.1% | -0.4% | 23.1µM*
CCc1ccc2oc(-c3ccc(OC)cc3)cc(=Nc3cccc(C(=O)O)c3)c2c1 | ? | ? | ? | ? | 11.2µM* | ?
Cc1cc(C)n(-c2nc3ccccc3nc2Nc2ccc(Cl)cc2)n1 | · | · | · | -20.3% | · | ·
SMILES | ELG1 DNA repair | RORg inh | DT40 TDP1 no CPT | ALOX12 inh | VP16 counter | TDP1 cell CPT
CSCCC(NS(=O)(=O)c1ccc2c(c1)oc(=O)n2C)C(=O)N1CCN(c2cccc(Cl)c2)CC1 (centres undefined) | · | · | 20.6µM* | -11.2% | · | ?
N#C/C(=C(/O)COC(=O)CSc1ccc(Cl)cc1)c1nc2ccccc2[nH]1 | ? | 10µM* | 5.17µM* | -13.8% | 11.2µM* | 18.4µM*
COc1cc2c(NC3CCN(C(C)C)CC3)nc(N3CCCN(C)CC3)nc2cc1OCCOCCN(C)C | · | · | 14.1µM* | · | · | 7.08µM*
O=C1NC(=Nc2ccccc2Cl)S/C1=C\c1cc([N+](=O)[O-])ccc1O | -0.6% | 22.6% | -13.5% | 31.6µM* | -4.5% | -7.6%
COc1cccc(CNC(=O)c2ccc3nc(-c4ccccc4)c(-c4ccccc4)nc3c2)c1OC | · | · | ? | 3.4% | · | 23.1µM*
Cc1cccc(C)c1Oc1ncccc1CNC1CCN(C(C)C)CC1 | · | · | · | 10.7% | · | ·
O=C(O)C(=Cc1ccccc1Cl)c1ccccc1 | · | · | -27.2% | · | · | ?
Cc1ccc(NC(=O)Nc2ccc3nc(N4CCN(C)CC4)cc(C)c3c2)cc1C | · | · | 4.61µM* | ? | · | 11.6µM*
CC1CCCN(C(=O)CSc2nnc3n(C4CCCC4)c(=O)c4ccccc4n23)C1 (centres undefined) | 9.2µM* | -14.4% | 16.4µM* | 0.0% | -3.9% | 23.1µM*
CCCCCC(=O)Nc1cc(S(=O)(=O)N2CCOCC2)ccc1N1CCN(C)CC1 | 0.8% | 4.7% | 0.3% | ? | 0.6% | -11.4%
CCN(CCNC(=O)C1CCCN(S(=O)(=O)CC)C1)c1ccccc1 (centres undefined) | 4.8% | ? | -1.5% | 0.0% | -14.0% | -1.6%
